Rab9 promoter act = activators of Rab9 promoter; AID 485297; Potency, µM (top dose mostly 9.22 µM), inactives show at the highest dose activation, negative = inhibition, usual class: activators; 320,000 compounds, 2.8% hits; Huh7 Rab9 promoter-luciferase reporter, luminescence, 24 h; further: % of control where 0% means no effect; nearly all actives have a fitted effect of over 60% in size
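Steps: seed 1500 Huh7 Rab9-luc cells per well, rest 2 h at 37 °C; add compound in DMSO; incubate 24 h; add luciferase reagent, 10 min ambient; read luminescence.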
FLuc counter = firefly luciferase modulation, counter-screen for miR-21 project | 360,000 compounds, 6.9% hits | Potency, µM (doses to about 57.5 µM), inactives show at the highest dose activity change, negative = inhibition, most hits filed as inhibitors | purified FLuc, Km substrates, luminescence inhibition | P08659;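 further: plate controls were vehicle for no effect and reference inhibitor for full effect; nearly all actives have a fitted effect of over 55% in size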
Target sequence (P08659 whole entry, looked up): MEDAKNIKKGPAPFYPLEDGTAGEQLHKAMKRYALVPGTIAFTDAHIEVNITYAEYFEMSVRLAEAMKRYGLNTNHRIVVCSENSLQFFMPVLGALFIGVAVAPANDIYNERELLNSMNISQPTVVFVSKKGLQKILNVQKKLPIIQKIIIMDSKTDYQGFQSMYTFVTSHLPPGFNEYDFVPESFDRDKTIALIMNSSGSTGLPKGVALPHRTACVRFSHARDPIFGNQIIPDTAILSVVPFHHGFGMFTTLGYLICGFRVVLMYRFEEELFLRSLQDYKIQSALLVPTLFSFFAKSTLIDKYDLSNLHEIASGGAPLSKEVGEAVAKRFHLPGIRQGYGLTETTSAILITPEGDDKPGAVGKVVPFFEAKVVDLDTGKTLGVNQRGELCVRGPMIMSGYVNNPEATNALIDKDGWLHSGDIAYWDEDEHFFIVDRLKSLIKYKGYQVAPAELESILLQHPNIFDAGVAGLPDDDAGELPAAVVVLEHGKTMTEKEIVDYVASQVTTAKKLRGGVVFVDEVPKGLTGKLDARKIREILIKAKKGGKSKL
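Purified P. pyralis luciferase, 10 nM final, with Km-level 10 uM D-luciferin and 10 uM ATP in 50 mM Tris acetate pH 7.5, 10 mM Mg acetate, 0.01% Tween-20, 0.05% BSA; 6-point qHTS titration about 60 µM downward; luminescence read.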
SMN2 splice enh = SMN2 splice variant enhancement; HEK293 SMN2-luciferase splicing reporter, luminescence, 30-36 h; Potency, µM (doses to about 46.1 µM), for the others: top-dose activity change, positive = activation, hits mostly activators; 210,000 compounds, 2.8% hits; AID 1458; further: % of control where 0% means no effect; nearly all actives have a fitted effect of over 55% in size
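HEK293 cells carry an SMN2 […]–luciferase reporter in which exon 7 inclusion puts luciferase in frame. Cells were plated 10-12 h before compound addition, then incubated 30-36 h at 37C. ONE-Glo luminescence was read; sodium butyrate at 4.5 mM final served as control.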
NPC1 prom act = NPC1 promoter activation. 320,000 compounds, 2.4% hits. Potency, µM (doses to about 9.22 µM), without a hit: at the top dose activation, usual class: activators. AID 485313. Huh7 NPC1 promoter luciferase reporter, 24 h; further: % of control where 0% means no effect; nearly all actives have a fitted effect of over 60% in size
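Stably transfected Huh7 (NPC1 promoter→luciferase), 1500 cells/well in Opti-MEM + 10% FBS, 2 h settle, then compound 24 h at 37 °C. Luminescence after 10 min with Amplite reagent.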
Luc counter = counter-screen: inhibitors of Kinase-Glo firefly luciferase; Potency, µM (top dose mostly 38.3 µM), for inactives: at the top dose activity change, negative = inhibition, hits mostly inhibitors; 200,000 compounds, 0.28% hits; AID 1379; Kinase-Glo luciferase, ATP luminescence, 8 min; Q27757; further: on the % scale 0 is the no-effect control and ±100 the full control effect; nearly all actives have a fitted effect of over 60% in size
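Luminescence was the read-out, taken after 8-minute incubation at ambient temperature. Luciferase turned over luciferin with 10 uM ATP in imidazole pH 7.2 buffer containing KCl, MgCl2, Tween 20 and BSA.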
ELG1 genotoxic = genotoxicity induction in ELG1-luciferase HEK293T cells. 330,000 compounds, 1.3% hits. AID 504466. HEK293T ELG1-luciferase reporter, luminescence, 16 h. Potency, µM (titrated, usually from 46 µM), for inactives: at the highest dose activity change, positive = activation, hits mostly activators; further: % of control where 0% means no effect; nearly all actives have a fitted effect of over 60% in size
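Luminescence read-out: rising ELG1-luciferase signal, reflecting elevated ELG1 protein under genetic stress, flags genotoxic compounds. Cells were treated for 16 hr at 37 °C before ONE-Glo detection.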
* = called active by the depositor; ? = inconclusive; / = no result shown; [ ] = dose if it differs, or a comment. Rows were chosen to be rich in hits. Some 7.4% of all compounds tested hit in one or more screens of this group. The call rests on the fitted dose curve; in most records, active means well fitted curve in the direction sought with a large enough effect; inconclusive means small, poorly fitted or top-dose-only effect, or another doubt; inactive means no such curve, though single readings can be large; an effect the other way counts as inactive or inconclusive. Potency means the concentration at half of the fitted maximal effect.

SMILES | Rab9 promoter act | FLuc counter | SMN2 splice enh | NPC1 prom act | Luc counter | ELG1 genotoxic
CS/C(Nc1cc(Cl)ccc1Cl)=C(/C#N)C(=O)c1ccco1 | ? | 2.1µM* | / | ? | / | 21µM*
Cc1cccc(-c2cc(NC(=O)c3ccccc3C)n(-c3ccccc3)n2)c1 | / | 11µM* | / | / | / | /
CCOc1cc(/C=C2\CCCc3c2nc2ccccc2c3C(=O)O)ccc1OC | -3% | ? | / | -3% | / | 1%
O=C(Nc1ccc(F)cc1F)c1cc(=O)n(-c2ccccc2)c(=O)[nH]1 | 5% | -17% | 4% | -1% | 1% | -6%
COc1ccc(CNC(=O)c2cc(=O)[nH]c3ccc(S(=O)(=O)N4CCCC4)cc23)c(OC)c1 | / | 1% | / | / | / | /
C/C(=N\NC(=O)c1cc(C)nc2ccccc12)c1cccs1 | -9% | 0% | / | 0% | / | -2%
CCCCC1=CC2=CC(=O)C(C)(OC(=O)c3ccc(Cl)nc3)C(=O)C2=CO1 (centres undefined) | / | / | 10% | / | 0% | /
CC(=O)N1CCCN(C(=O)c2cc(COc3c(F)cccc3F)on2)CC1 | 13% | 3% | / | 0% | / | -2%
CCNC(=O)CSc1nnc(-c2cccs2)o1 | -4% | -3% | 22% | -7% | -1% | 3%
O=C(CNC(=S)N(Cc1ccccc1F)C1CCCCC1)NCC1CCCO1 (centres undefined) | -4% | 2% | -9% | -3% | -1% | -4%
Cc1ccc(F)c(NC(=O)/C(C#N)=C(\O)c2ccc(C(C)(C)C)cc2)c1 | 5% | 12µM* | ? | 8% | 1% | 6%
CCCCCn1cnc2sc(CC)cc2c1=O | 2.8µM* | 24µM* | 13µM* | ? | 0% | ?
Cc1ccc(NC(=S)N2CCCCCC2)cc1 | ? | 8.5µM* | / | ? | / | ?
Nc1nonc1-c1noc(-c2ccccc2Br)n1 | 5% | 17µM* | ? | 13% | -3% | ?
N=C1S/C(=C\c2ccco2)C(=O)N1c1nccs1 | ? | 11µM* | -36% | ? | -8% | ?
N#C/C(C(=O)c1ccccc1)=C1/CCCN1 | 7% | -1% | / | 0% | / | 5%
O=C(NCc1ccccc1)NC1CCCCC1 | 10% | -17% | 9% | 26% | 11% | ?
NC(=O)CSc1oc(-c2ccco2)nc1S(=O)(=O)c1ccc(F)cc1 | -7% | 3% | / | -8% | / | -3%
COc1ccc(CNC(=O)c2sc3nc[nH]c(=O)c3c2C)cc1 | / | 5% | / | / | / | /
Cc1[nH]c2ccccc2c1/C=C/c1nc2ccccc2c(=O)[nH]1 | 1.4µM* | 2.4µM* | / | 3.2µM* | / | 7.3µM*
O=C(COc1cccc(Cl)c1)Nc1cc(S(=O)(=O)N2CCOCC2)ccc1N1CCOCC1 | -3% | -2% | / | 2% | / | -6%
Cc1ccc(O)c(NC(=O)c2cc(-c3ccccc3)on2)c1 | 15% | ? | / | ? | / | 16µM*
COc1ccc(CNC(=O)CN2C(=O)CSc3ccc(S(=O)(=O)N4CCOCC4)cc32)c(OC)c1 | 4% | 0% | / | 5% | / | 1%
O=C(NC1CCCCC1)c1cc(-c2ccccc2Cl)on1 | 2.8µM* | ? | / | ? | / | 21µM*
CN(C)c1ccc(Nc2nc(N)c3ccccc3n2)cc1 | 0.1µM* | 0.19µM* | / | ? | / | ?
SMILES | Rab9 promoter act | FLuc counter | SMN2 splice enh | NPC1 prom act | Luc counter | ELG1 genotoxic
S=c1nc(-c2ccc(Cl)cc2)[nH][nH]1 | -6% | 0% | / | 2% | / | 1%
COc1ccc(OC)c(/C=N/NC(=O)c2[nH]nc3c2CCc2ccccc2-3)c1 | -4% | 9% | 2% | 2% | 3% | -1%
Cn1c(=O)c(C=Nc2ccccc2)c(O)c2ccccc21 | 0% | 4.3µM* | / | -4% | / | 0%
COc1ccc2c(c1)CCc1sc(NC(=O)c3ccc(C)cc3)nc1-2 | 3% | 8.5µM* | -31% | 0% | -1% | -6%
Cc1ccccc1C(=O)NCCCNC(=O)c1ccccn1 | 4% | 2% | / | -2% | / | 0%
COc1ccc(/C=N/Nc2nc(C(=O)O)cs2)cc1 | ? | 0.67µM* | / | ? | / | 6%
CCn1c(-c2cc(Br)cc(OC)c2O)nc2cc(S(=O)(=O)N(C)C)ccc21 | -6% | -1% | -15% | -5% | -4% | -14%
Cc1ccc(NC(=S)N2CCCC(O)C2)cc1 (centres undefined) | 25% | 17µM* | ? | 3% | 1% | ?
N#C/C(=C\c1ccc(N2CCCCC2)o1)C(=O)Nc1cccc(Br)c1 | 2µM* | 2.7µM* | -15% | 2.5µM* | -5% | ?
O=C(CNC(=O)c1cccs1)NCC(=O)OCc1c(F)cccc1Cl | 6% | -9% | -23% | -3% | -1% | -1%
Cc1ccccc1-c1nc(CNC(=O)NC2CCCCC2)c(C)o1 | / | -6% | / | / | / | /
CS(=O)(=O)Nc1ccccc1C(=O)NC1CC2CCC1C2 (centres undefined) | -5% | 0% | 12% | -1% | -1% | -1%
CC(Sc1nnc(C(C)Oc2ccccc2F)o1)C(=O)NCc1ccc2c(c1)OCO2 (centres undefined) | 11% | -10% | / | -1% | / | 0%
CCN(CC)S(=O)(=O)c1cccc(-n2c(O)c(C=Nc3ccccc3C(=O)O)c3ccccc3c2=O)c1 | 14% | -9% | / | -6% | / | -8%
COCCNc1nc(C)c(C(C)=O)s1 | 0% | -2% | 11% | -6% | 0% | 0%
CC(=O)Nc1ccc(NS(=O)(=O)c2cccc3nonc23)cc1 | -5% | -3% | / | -6% | / | -1%
Cc1cc(=O)[nH]c(N=N/C(=N/Nc2ccc(O)cc2)c2ccccc2)n1 | 0% | 11µM* | -55% | 4% | 7.9µM* | ?
Cc1ccc(-n2ncc3c(Nc4cccc(C)c4C)ncnc32)cc1 | / | 8.5µM* | / | / | / | /
CC(C)(C)c1ccc(N2C(=N)SCC2=O)cc1 | -1% | -18% | / | 0% | / | -3%
CC(=O)Nc1cccc(C(=O)/C=C/c2ccco2)c1 | 21% | 19µM* | 2% | ? | -4% | 7%
CC(C)(C)OC(=O)N1CCC(c2c(C(=O)NCc3cccc(Cl)c3)cnn2-c2ccc(F)cc2)CC1 | / | 4% | / | / | / | /
CC1CCN(c2nc3ccc(C(=O)NC(C)C)cc3s2)CC1 | / | 1.7µM* | 0.79µM* | / | / | /
CC12CCC(=O)N1C(C(=O)NCCN1C(=O)S/C(=C\c3ccccc3Cl)C1=O)CS2 (centres undefined) | 4% | ? | / | -3% | / | 0%
COc1ccccc1/C=C/C=N/NC(=O)CCn1nnc2ccccc21 | 1% | -15% | 12% | -1% | 4% | -3%
COc1ccc(-c2cc(C(=O)O)c(C)o2)cc1OC | 0.32µM* | 1.7µM* | 0.63µM* | ? | -26% | ?

Source: PubChem BioAssay
